# Experimental data published in PubChem BioAssay AID1159580 (chemical genetic matrix, 2015).
# Screen size: about 5,500 compounds; about 2,000 (36%) were called active. Another 18% or so got no clear call; they are omitted. Some of the results follow. Unmarked numbers belong to inactive results. No stated cut-off is given here; in the data, active means normalized growth mostly below about 0.91 (no sharp cut-off); inconclusive means no clear call, values can overlap the other calls; inactive means mostly above about 0.92.
# Experiment: chemical genetic growth profiling, strain panel (AID 1159580);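 further: tested at 20 µM; growth read once vehicle control cultures reached saturation at 30 °C; 1 = growth at the plate median or of vehicle wells; lower values mean less growth of the strain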
# Conditions: S. cerevisiae deletion strains, growth OD
compound,measurement,setting,value
C[C@@H]1O[C@H](C[N+](C)(C)C)C[C@H]1O,normalized growth,"locus YAL013W, strain DEP1, hits give low values",1.01
same,normalized growth,"locus YAL040C, strain CLN3, hits give low values",1
same,normalized growth,"locus YCL061C, strain MRC1 (second series), hits give low values",1.01
same,normalized growth,"locus YDR363W, strain ESC2, hits give low values",0.993
same,normalized growth,"locus YER002W, strain NOP16, hits give low values",1.02
same,normalized growth,"locus YMR263W, strain SAP30, hits give low values",1.01
same,normalized growth,"locus YNL128W, strain TEP1, hits give low values",1
same,normalized growth,"locus YNL153C, strain GIM3, hits give low values",1.02
same,normalized growth,"locus YNL175C, strain NOP13, hits give low values",1.01
same,normalized growth,"locus YNL197C, strain WHI3, hits give low values",1.01
same,normalized growth,"locus YNL224C, strain SQS1, hits give low values",1.01
same,normalized growth,"locus YOR083W, strain WHI5 (second series), hits give low values",1.01
same,normalized growth,"locus YPL241C, strain CIN2, hits give low values",1.01
CC(C)CCCC1(C)C=Cc2c(O)c3c(c(CCC(C)C)c2O1)OC12C(CC4CC1C(C)(C)OC2(CCC(C)C(=O)O)C4O)C3=O (stereo not drawn),normalized growth,"locus YAL021C, strain ccr4, hits give low values",1
same,normalized growth,"locus YAL026C, strain drs2, hits give low values",0.991
same,normalized growth,"locus YAL030W, strain snc1, hits give low values",1
same,normalized growth,"locus YBL061C, strain skt5, hits give low values",0.996
same,normalized growth,"locus YBR009C, strain hhf1, hits give low values",0.992
same,normalized growth,"locus YBR023C, strain chs3, hits give low values",0.998
same,normalized growth,"locus YBR171W, strain sec66, hits give low values",0.991
same,normalized growth,"locus YBR231C, strain swc5, hits give low values",0.997
same,normalized growth,"locus YBR279W, strain paf1, hits give low values",0.994
same,normalized growth,"locus YCL011C, strain gbp2, hits give low values",0.994
same,normalized growth,"locus YCL016C, strain dcc1, hits give low values",0.989
same,normalized growth,"locus YCL061C, strain MRC1, hits give low values",0.986
same,normalized growth,"locus YCL069W, strain vba3, hits give low values",0.998
same,normalized growth,"locus YCR088W, strain abp1, hits give low values",0.997
same,normalized growth,"locus YDL005C, strain med2, hits give low values",0.985
same,normalized growth,"locus YDL040C, strain nat1, hits give low values",0.995
same,normalized growth,"locus YDR001C, strain nth1, hits give low values",0.998
same,normalized growth,"locus YDR069C, strain doa4, hits give low values",0.988
same,normalized growth,"locus YDR137W, strain rgp1, hits give low values",0.815 (active)
same,normalized growth,"locus YDR159W, strain sac3, hits give low values",0.991
same,normalized growth,"locus YDR195W, strain ref2",1.01
same,normalized growth,"locus YDR297W, strain sur2, hits give low values",0.998
same,normalized growth,"locus YDR334W, strain swr1, hits give low values",0.975
same,normalized growth,"locus YDR335W, strain msn5, hits give low values",0.995
same,normalized growth,"locus YDR392W, strain spt3, hits give low values",0.925
same,normalized growth,"locus YEL003W, strain gim4, hits give low values",0.982
same,normalized growth,"locus YEL037C, strain rad23, hits give low values",1.03
same,normalized growth,"locus YEL061C, strain CIN8 (second series), hits give low values",0.996
same,normalized growth,"locus YER015W, strain faa2, hits give low values",1
same,normalized growth,"locus YER016W, strain bim1, hits give low values",0.99
same,normalized growth,"locus YER111C, strain swi4, hits give low values",1.02
same,normalized growth,"locus YER155C, strain BEM2 (second series), hits give low values",1.01
same,normalized growth,"locus YFR010W, strain ubp6, hits give low values",0.986
same,normalized growth,"locus YGL167C, strain pmr1, hits give low values",0.988
same,normalized growth,"locus YGL173C, strain kem1, hits give low values",0.991
same,normalized growth,"locus YGL227W, strain vid30, hits give low values",1.01
same,normalized growth,"locus YGL240W, strain doc1, hits give low values",0.979
same,normalized growth,"locus YGL253W, strain hxk2, hits give low values",1
same,normalized growth,"locus YHR013C, strain ard1, hits give low values",1.02
same,normalized growth,"locus YHR027C, strain rpn1, hits give low values",1
same,normalized growth,"locus YHR030C, strain SLT2, hits give low values",0.966
same,normalized growth,"locus YHR079C, strain IRE1, hits give low values",0.971
same,normalized growth,"locus YHR142W, strain chs7, hits give low values",1.01
same,normalized growth,"locus YJL092W, strain hpr5, hits give low values",0.988
same,normalized growth,"locus YJL095W, strain BCK1 (second series), hits give low values",1
same,normalized growth,"locus YJL095W, strain BCK1, hits give low values",0.987
same,normalized growth,"locus YJL115W, strain asf1, hits give low values",0.996
same,normalized growth,"locus YJL129C, strain trk1, hits give low values",0.958
same,normalized growth,"locus YJL154C, strain vps35, hits give low values",0.994
same,normalized growth,"locus YJL164C, strain tpk1, hits give low values",0.982
same,normalized growth,"locus YJL166W, strain qcr8, hits give low values",0.996
same,normalized growth,"locus YJL187C, strain SWE1, hits give low values",0.997
same,normalized growth,"locus YJR066W, strain TOR1, hits give low values",0.919
same,normalized growth,"locus YKL160W, strain elf1, hits give low values",1
same,normalized growth,"locus YKR026C, strain gcn3, hits give low values",1
same,normalized growth,"locus YKR091W, strain srl3, hits give low values",0.998
same,normalized growth,"locus YLL001W, strain dnm1, hits give low values",1
same,normalized growth,"locus YLL026W, hits give low values",0.997
same,normalized growth,"locus YLL041C, strain sdh2, hits give low values",0.995
same,normalized growth,"locus YLR027C, strain aat2, hits give low values",0.999
same,normalized growth,"locus YLR113W, strain HOG1, hits give low values",0.941
same,normalized growth,"locus YLR221C, strain rsa3, hits give low values",0.989
same,normalized growth,"locus YLR258W, strain gsy2, hits give low values",0.998
same,normalized growth,"locus YLR262C, strain YPT6 (second series), hits give low values",0.919
same,normalized growth,"locus YLR320W, strain mms22, hits give low values",0.99
same,normalized growth,"locus YLR342W, strain FKS1, hits give low values",1
same,normalized growth,"locus YLR357W, strain rsc2, hits give low values",1.04
same,normalized growth,"locus YLR370C, strain arc18, hits give low values",0.999
same,normalized growth,"locus YLR384C, strain iki3, hits give low values",0.992
same,normalized growth,"locus YML120C, strain ndi1, hits give low values",0.997
same,normalized growth,"locus YMR058W, strain fet3, hits give low values",0.986
same,normalized growth,"locus YMR125W, strain sto1, hits give low values",0.991
same,normalized growth,"locus YMR129W, hits give low values",0.993
same,normalized growth,"locus YMR205C, strain PFK2, hits give low values",0.955
same,normalized growth,"locus YMR231W, strain pep5, hits give low values",0.986
same,normalized growth,"locus YNL071W, strain lat1, hits give low values",0.969
same,normalized growth,"locus YNL183C, strain NPR1, hits give low values",0.92
same,normalized growth,"locus YNL209W, strain ssb2, hits give low values",0.99
same,normalized growth,"locus YNL248C, strain rpa49, hits give low values",1.01
same,normalized growth,"locus YNL322C, strain KRE1 (second series), hits give low values",1.01
same,normalized growth,"locus YNR049C, strain mso1, hits give low values",1.01
same,normalized growth,"locus YOR001W, strain rrp6, hits give low values",0.983
same,normalized growth,"locus YOR070C, strain gyp1, hits give low values",0.995
same,normalized growth,"locus YOR080W, strain dia2, hits give low values",1
same,normalized growth,"locus YOR083W, strain WHI5, hits give low values",0.99
same,normalized growth,"locus YOR106W, strain vam3, hits give low values",0.996
same,normalized growth,"locus YOR231W, strain MKK1, hits give low values",0.964
same,normalized growth,"locus YOR265W, strain rbl2, hits give low values",1
same,normalized growth,"locus YOR270C, strain vph1, hits give low values",0.955
same,normalized growth,"locus YOR290C, strain snf2, hits give low values",0.995
same,normalized growth,"locus YPL051W, strain arl3, hits give low values",0.98
same,normalized growth,"locus YPL078C, strain atp4, hits give low values",1
same,normalized growth,"locus YPL106C, strain sse1, hits give low values",1
same,normalized growth,"locus YPL240C, strain hsp82, hits give low values",1.01
same,normalized growth,"locus YPL256C, strain CLN2, hits give low values",0.985
